Consider 14 compounds from PubChem BioAssay (NCI).

About 83,000 compounds went through this panel and 20% of them were active in at least one assay; those are over-represented in the sample as a whole.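 Assay: single dose, 48 h. Readout: percent growth (0 = no net growth; negative = cell death). Active: <10.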 A number with no mark means an inactive call. The source made the active and inactive calls.

Test in all cases: NCI-60 one-dose screen, 48 h (100 = growth as untreated, 0 = no growth, -100 = all killed)
Settings in all cases: 10 µM unless noted

Experiment [1] deals with DU-145 prostate.
Experiment [2] relates to K-562 leukemia.
The subject of experiment [3] is MALME-3M melanoma.
For experiment [4], the system named is MDA-MB-231 breast.
The test system of experiment [5] is RXF 393 renal.
Experiment [6] concerns SF-268 CNS.
Experiment [7] has as its system SF-295 CNS.
Experiment [8] relates to SF-539 CNS.
Experiment [9] concerns UACC-257 melanoma.
Experiment [10] relates to M14 melanoma.

Take `CCCn1c2cc(OCc3cn(-c4ccc(Br)cc4)nn3)ccc2c2ccnc(C)c21`: the growth is 90.2% in experiment [1]; 35.4% in experiment [2]; 87.1% in [3]; 50.5% in experiment [4]; 51% in experiment [5]; 88% in experiment [6]. Also, the growth in [7] was 65.6%; in experiment [8] it was 36.4%; in experiment [9] it was 53.3%; in experiment [10], 67.5%.

As for `COc1ccc(-c2[nH]c3ccccc3c2C=C(C#N)C#N)cc1`, the growth is -10.1% (active) in [1]; -5.54% (active) in experiment [2]; 87.4% in [3]; 17.6% in experiment [4]; 3.79% (active) in experiment [5]; 25.1% in experiment [6]. For the same compound, the growth is -50.4% (active) in [7], -26.8% (active) in experiment [8], 54.2% in experiment [9] and 1.05% (active) in [10].

`CCCS(=O)(=O)Nc1ccc(F)c(C(=O)c2c[nH]c3ncc(-c4ccc(OCCCC5CCCCN5)nc4)cc23)c1F` (stereo not given): the growth was 87.5% in experiment [1]; 30.1% in experiment [2]; -25.7% (active) in [3]; 14.9% in [4]; 63.9% in experiment [5]; 68.6% in experiment [6]. Moreover, the growth in [7] was 75.7%; in experiment [8], 28.4%; in experiment [9], -17% (active); in experiment [10] it was -17.2% (active).

For the compound `Cc1cc(C)c(NC(=O)c2sc3nc4c(cc3c2N)CCCCCC4)c(C)c1`, the growth was 66.4% in experiment [1]; 16.8% in experiment [2]; 57.4% in [3]; 88.2% in experiment [4]; 65.8% in experiment [5]; 59.4% in [6]. The growth in [7] was 38.1%; in experiment [8], 60%; in experiment [9], 62.8%; in experiment [10], 27%.

On to `CC(=O)c1ccc(NC(=O)CSc2nnc(-c3cc(-c4ccc(C)cc4)nc4ccccc34)o2)cc1`, for which the growth is 63.5% in [1]; 38.1% in [2]; -5.39% (active) in [3]; -2.97% (active) in [4]; 59% in experiment [5]; 55.2% in experiment [6]. In addition, the growth in experiment [7] was 69.5%; in [8], 53.7%; in experiment [9], 101%; in [10], 57.9%.

On to `CCCn1cc(/C=N\N=C2\C(=O)Nc3ccc(C)cc32)c2ccccc21`, for which the growth in experiment [1] was 66.4%; in experiment [2] it was 17.6%; in experiment [3] it was 51.7%; in experiment [4], 34.4%; in experiment [5], 11.4%; in [6], 46.6%. The growth in experiment [7] is 71.1%; in experiment [8], 33.9%; in experiment [9], 58.8%; in experiment [10] it was 56.3%.

Consider `CCOC(=O)C1=C(C)n2nc(CC#N)c(C#N)c2NC1c1ccc(Cl)cc1` (stereo not given), for which the growth in [1] is 97.2%; in experiment [2] it was 115%; in [3], 87.4%; in experiment [4], 88.8%; in experiment [5] it was 100%; in experiment [6] it was 87.3%. Besides, the growth in [7] was 102%; in experiment [8], 96.8%; in [9], 114%; in experiment [10] it was 91.2%.

Take `NS(=O)(=O)c1ccc(C2C3=C(CCCC3=O)OC3=C2C(=O)c2ccccc2C3=O)cc1` (stereo not given): the growth in experiment [1] was -99.1% (active); in experiment [2], -43.3% (active); in experiment [3], -97.4% (active); in [4] it was 5% (active); in experiment [5] it was -90% (active); in [6], -42.6% (active). For the same compound, the growth in experiment [7] is -80.3% (active); in experiment [8], -88.5% (active); in [9] it was -90.3% (active); in experiment [10], -95% (active).

As for `C#C[C@@]1(O)[C@@H](CO)O[C@@H](n2cc(Cl)c3c(N)ccnc32)[C@@H]1O`, the growth in [1] was 56.1%; in experiment [2] it was 42.8%; in [3] it was 82.3%; in [4] it was 57.4%; in [5] it was 106%; in experiment [6], 87.4%. Also, the growth in [7] is 81.9%; in [8], 89.3%; in experiment [9], 89.2%; in experiment [10], 85.3%.

Turning to `Cc1[nH]c(N=Nc2ccccc2)nc1N=Nc1ccccc1`, the growth in experiment [1] is 33.6%; in experiment [2], 23.6%; in [3] it was 30.2%; in experiment [4], 38.1%; in experiment [5] it was -31.9% (active); in experiment [6], 19.2%. In addition, the growth in experiment [7] was 17.4%; in experiment [8], 6.93% (active); in experiment [9] it was -42.4% (active); in [10], 3.54% (active).

For the compound `CCOC(=O)C1CCN(S(=O)(=O)/N=C2/NC(=O)NC2=C(Cl)Cl)CC1`, the growth in [1] was 25.7%; in [2], -15.7% (active); in experiment [3], -60% (active); in [4], 9.62% (active); in [5] it was 83.8%; in experiment [6], 11.2%. Further, the growth was 17.4% in experiment [7], -4.27% (active) in experiment [8], 19.9% in experiment [9] and -22.4% (active) in experiment [10].

As to `COc1ccc(-c2cc(-c3nnc(SCC(=O)Nc4ccc(C(C)=O)cc4)o3)c3ccccc3n2)cc1`, the growth in experiment [1] was 6.34% (active); in experiment [2], 35.2%; in experiment [3], -52.7% (active); in experiment [4], -23.9% (active); in [5], -4.69% (active); in experiment [6], 33.8%. Besides, the growth is 42.5% in experiment [7], 12.3% in experiment [8], 68.3% in experiment [9] and 5.23% (active) in [10].

On to `CCOC(=O)c1c(C)nc2c(c1N)/C(=C/c1ccc[nH]1)C(=O)N2Cc1ccc(C(F)(F)F)cc1`, for which the growth in experiment [1] is 79.1%; in experiment [2], 63.4%; in experiment [3] it was 62.1%; in experiment [4], 18.3%; in [5], 48.6%; in experiment [6], 55.5%. The growth is 29.4% in experiment [7], 40.4% in [8], 77.6% in [9] and 69.8% in experiment [10].

As to `Cc1ccc(-c2nc(C#N)c(S(=O)(=O)N(C)CCO)o2)cc1`, the growth in experiment [1] is 90.2%; in experiment [2], 25%; in experiment [3] it was 60.1%; in [4], 81.4%; in experiment [5], 107%; in experiment [6] it was 72.6%. Also, the growth in experiment [7] was 104%; in experiment [8], 43%; in experiment [9], 77.9%; in [10], 61.7%.
